PRMT1 FP inh – PRMT1 (human) inhibition, primary screen | Q99873 | recombinant PRMT1, activity-based probe fluorescence polarization | inhibition, % at 2.79 µM | 370,000 compounds, 1.3% hits;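 active = inhibition above about 21% made by adding two undisclosed values, limit read from the data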
Target sequence (Q99873 whole entry, looked up): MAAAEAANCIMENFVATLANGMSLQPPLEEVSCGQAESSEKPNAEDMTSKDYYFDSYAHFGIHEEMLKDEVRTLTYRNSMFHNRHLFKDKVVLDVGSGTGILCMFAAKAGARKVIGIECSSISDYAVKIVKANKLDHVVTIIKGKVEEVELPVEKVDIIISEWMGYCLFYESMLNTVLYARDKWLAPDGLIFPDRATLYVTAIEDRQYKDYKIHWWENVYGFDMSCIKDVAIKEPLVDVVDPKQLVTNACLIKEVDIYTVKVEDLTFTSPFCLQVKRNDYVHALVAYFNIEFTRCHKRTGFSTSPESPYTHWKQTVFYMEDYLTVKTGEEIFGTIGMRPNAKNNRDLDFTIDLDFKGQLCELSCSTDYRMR
rCAG RNA binder – r(CAG) repeat RNA binding. inhibition, % at 3 µM. TO-PRO-1 dye displacement fluorescence. 370,000 compounds, 1.3% hits. AID 651821;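 active = inhibition above the plate cutoff, the mean of all test compounds on that plate plus 3 SD, cut at about 35% in these data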;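 note: 0% = DMSO alone and 100% = 100 µM mitoxantrone as full dye displacement; higher means more dye released from RNA so lower well fluorescence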
LANA-H2B inh – blocks KSHV LANA binding to histone H2A/H2B | 320,000 compounds, 0.6% hits | inhibition, % (concentration not given with the values) | Q9QR71 | AID 2629 | cell-free LANA-H2A/H2B peptide, fluorescence polarization; in the data active = inhibition mostly above about 10%, no sharp cut-off; inactive = mostly below about 6.7%
ALR inh – blocks human ALR sulfhydryl oxidase activity | inhibition, % (concentration not given with the values) | P55789 | purified ALR, DTT oxidation, H2O2 HRP-luminol luminescence | 290,000 compounds, 3.8% hits | AID 485317;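 active = mean replicate inhibition above about 79%, with every replicate also reaching it, limit read from the data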
Target sequence (P55789 whole entry, looked up): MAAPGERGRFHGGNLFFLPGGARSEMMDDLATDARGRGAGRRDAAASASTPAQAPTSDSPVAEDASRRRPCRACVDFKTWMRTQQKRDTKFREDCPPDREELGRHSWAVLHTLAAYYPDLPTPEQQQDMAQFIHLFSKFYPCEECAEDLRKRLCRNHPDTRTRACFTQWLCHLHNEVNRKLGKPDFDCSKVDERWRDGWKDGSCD
Rtt109 Vps75 – C. albicans Rtt109 histone acetyltransferase inhibition. 330,000 compounds, 0.16% hits. AID 540336. purified Rtt109/Vps75, ThioGlo CoA-SH fluorescence, 4 h. inhibition, % at 34.9 µM;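 active = inhibition of at least 50% in every replicate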
ABHD5-PLIN5 inh – ABHD5-PLIN5 protein interaction inhibition | inhibition, % at 4 µM | Split G. princeps luciferase complementation, luminescence, 4 h | Q00G26+Q8WTS1 | 360,000 compounds, 0.78% hits | AID 602281;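 active = inhibition above the mean inhibition across every tested compound plus 3 SD, cut at about 22% in these data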;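 note: 0% = DMSO only wells and the 100% control is not disclosed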
PRMT1 inh conf – PRMT1 (human) inhibition, FP confirmation; 3,300 compounds, 42% hits; shares compounds with PRMT1 FP inh; inhibition, % at 2.79 µM; recombinant His-PRMT1, activity-based probe fluorescence polarization; AID 687036;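 active = mean inhibition across replicates above the hit cutoff derived for the earlier primary screen, cut at about 22% in these data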
* marks the source's active call; other numbers are inactive results; i = inactive; ? = inconclusive; · = not tested or not shown. An excerpt weighted towards active compounds, which were near 5.9% of everything screened.

SMILES | PRMT1 FP inh | rCAG RNA binder | LANA-H2B inh | ALR inh | Rtt109 Vps75 | ABHD5-PLIN5 inh | PRMT1 inh conf
CC1S/C(=N/N=C/c2ccco2)N(Cc2ccc(F)cc2)C1=O (stereo not drawn) | 4 | 0 | -1 | -5 | 8 | -2 | ·
COc1ccc(CNC(=O)Nc2nnc([C@@H]3C[C@H](O)[C@@H](CO)O3)s2)cc1 | -11 | 3 | · | · | · | -6 | ·
C[C@H](CO)N1C[C@H](C)[C@@H](CN(C)C(=O)c2cnccn2)Oc2cc(C#CCC3CCCC3)ccc2S1(=O)=O | 1 | 4 | · | · | · | 3 | ·
COc1cc2c(cc1OC)C(c1ccccc1O)N(C1CC(=O)N(c3ccccc3)C1=O)CC2 (stereo not drawn) | 83* | 9 | -1 | · | 18 | 7 | 19
COc1ccc(N=C2S/C(=C\c3ccc(Cl)c([N+](=O)[O-])c3)C(=O)N2CCN(C)C)cc1 | 0 | 2 | 0 | · | 4 | 4 | ·
Cc1cc(C(=O)CCC(=O)N(C)CC(=O)Nc2c(Cl)cccc2Cl)c(C)s1 | 28* | -2 | 6 | -4 | 4 | 4 | 1
O=C(SCC(O)C(O)CS)c1cccs1 (stereo not drawn) | 65* | 5 | 4 | 21 | -62 | 1 | 54*
CCCSC1=N/C(=C\C=C\c2ccco2)C(=O)S1 | 48* | 76* | 3 | 11 | -12 | 7 | 12
c1ccc(-c2nnnn2-c2ccccc2)cc1 | 3 | -5 | -4 | -13 | 6 | -3 | ·
Cc1cc(C)c(S(=O)(=O)NCC23C=CC(O2)C2C(=O)N(c4ccccc4)C(=O)C23)c(C)c1 (stereo not drawn) | 54* | -4 | 1 | · | -1 | 11 | 4
O=C(N[C@@H](Cc1cccnc1)C(=O)N1CCC[C@H]1C(=O)NC1CCCC1)c1ccc(Cl)c(Cl)c1 | 5 | -1 | · | · | · | · | ·
COc1cc(C2c3c(c(C)c(C)oc3=O)Oc3c(C)c(C)oc(=O)c32)ccc1OS(=O)(=O)c1ccc(C)cc1 | -1 | 8 | -1 | 3 | 5 | -1 | ·
Cc1ccc(OCC(=O)Nc2ccc(C)c(F)c2)c([N+](=O)[O-])n1 | 0 | 0 | · | · | -5 | -5 | ·
C=CCN(C(=O)[C@@H](C)[C@@H](O)c1ccc(Cl)cc1)c1ccccc1 | -5 | -3 | · | · | · | · | ·
COc1ccc(OCCn2cc(/C(N)=N/O)c3ccccc32)cc1 | -1 | 3 | 3 | · | 7 | 0 | ·
COC(=O)[C@@]1(Cc2ccc(F)cc2)[C@H]2c3cc(C(=O)N(C)C)n(CCO)c3C[C@H]2CN1C(=O)c1ccccc1 | -1 | 2 | · | · | · | 8 | ·
CCC(CC)C(=O)N=C1SC2CS(=O)(=O)CC2N1CCc1ccc(OC)c(OC)c1 (stereo not drawn) | -6 | -10 | -1 | · | 12 | 2 | ·
Cc1ccc(N2C(=O)C3C4C=CC(CNC(=S)Nc5ccc(Cl)cc5)(O4)C3C2=O)cc1 (stereo not drawn) | 85* | 6 | -3 | -6 | 29 | 17 | 29*
Nc1ccc2c3c(cccc13)C(=O)N(c1ccccc1)C2=O | 174* | i | · | · | 5 | -5 | 165*
CCOC(=O)c1ccc(NC(=O)CCc2ccc(CC)o2)cc1 | -2 | -2 | -2 | 13 | 13 | 2 | ·
CCN(CC)C(=S)SSC(=S)N(CC)CC | 74* | 1 | 20* | 97* | 150* | 9 | 80*
C#CCN(C(=O)Nc1ccccc1)c1ccccc1 | 1 | -4 | 4 | -2 | -7 | 5 | ·
CC(=O)NC(c1ccc(F)c(F)c1)c1nc(-c2cnc3ccccc3c2)cs1 (stereo not drawn) | 32* | 3 | · | · | · | -2 | 3
CCCC/C=C1/[C@H](c2ccccc2)N(C)C2=N[C@@H](c3ccccc3)CC(=O)N21 | 3 | · | · | · | · | · | ·
N#CC(C#N)=C1C=CC=CN1/C(=C\c1ccccc1Cl)C(=O)c1ccccc1 | 29* | 4 | 5 | · | -3 | 19 | 32*
SMILES | PRMT1 FP inh | rCAG RNA binder | LANA-H2B inh | ALR inh | Rtt109 Vps75 | ABHD5-PLIN5 inh | PRMT1 inh conf
C/C(C=Nn1c(-c2ccc(F)cc2)n[nH]c1=S)=C/c1ccco1 | 18 | 34 | · | · | · | · | ·
Nc1nc2c(s1)CCc1ccccc1-2 | 26* | 4 | 1 | 21 | -10 | -23 | 9
O=C(NN1C(=O)C2C3C=CC(O3)C2C1=O)c1cccc(O)c1 (stereo not drawn) | 54* | 4 | -4 | -2 | -13 | -1 | 0
COc1cccc(OCC(=O)Nc2ccncc2)c1 | 1 | -1 | 0 | -5 | 1 | 6 | ·
COC(=O)[C@]12C[C@H](CC(=O)N3CCCC3)C(=O)N(CCc3ccc(OC)c(OC)c3)C1=C[C@H](C1CCCC1)O[C@@H]2C | 1 | 1 | · | · | · | · | ·
CC1=CC(C)(C)N2C(=O)C(=O)c3cc(OC(=O)c4ccco4)cc1c32 | 2 | -1 | -4 | 20 | 18 | -2 | ·
COc1ccc(NC(=S)NC(=O)/C=C/c2ccco2)cc1 | 1 | 6 | 0 | 3 | -8 | 2 | ·
CCCCc1c(O)nc(SCC(=O)NC(C)(C)C)n(-c2ccccc2C)c1=O | 27* | -2 | 1 | 1 | 6 | 0 | 6
CCc1ccc[n+](-c2[nH]c(=O)sc2/C=N/NC([S-])=Nc2ccccc2)c1 | 87* | -99 | 19 | 5 | 1 | -7 | 40*
CCOC(=O)c1cc(CC)sc1NC(=O)c1cc(OCC)c(OCC)c(OCC)c1 | 6 | -1 | 3 | -12 | 0 | 2 | ·
Nc1n[nH]c(=S)n1/N=C1/C(=O)Nc2ccccc21 | 43* | 14 | · | · | 8 | -11 | 40*
N#CC1=C2SCN(c3ccccc3)CN2C(=O)CC1c1c(Cl)cccc1Cl (stereo not drawn) | 52* | 12 | 0 | -4 | ? | -12 | 55*
O=C(CSc1nc2c(c(C(F)(F)F)n1)CCc1ccccc1-2)NCc1ccco1 | 26* | 4 | -23 | -16 | 0 | -1 | 3
COc1ccc(N2C(=O)CC(N3CCC(O)(c4ccc(Br)cc4)CC3)C2=O)cc1 (stereo not drawn) | 50* | -4 | -3 | -1 | 6 | 10 | 2
CCCCNC(=O)C1(C)CCN1C(=O)c1cccc2c1OCCO2 (stereo not drawn) | 8 | 0 | · | · | · | 0 | ·
O=Cc1coc([B-](F)(F)F)c1 | -2 | 3 | · | · | · | · | ·
O=S(=O)([O-])CCC[n+]1c(SCCCS(=O)(=O)O)sc2ccc(Cl)cc21 | 71* | 11 | 4 | 9 | -149 | -9 | 75*
CCN(CC)C(=O)CSc1nc2c(sc(=S)n2-c2ccccc2)c(=O)n1Cc1ccco1 | 25* | 2 | 6 | 61 | 9 | 10 | 21
Cc1cc(C)cc(C(=O)OCCCN(C)C2CN(Cc3cn(Cc4ccccc4F)nn3)S(=O)(=O)C2)c1 (stereo not drawn) | 2 | 5 | · | · | · | · | ·
O=C(COc1ccccc1F)OCC(=O)c1ccc([N+](=O)[O-])cc1 | 46* | 9 | -5 | 79* | 2 | -26 | 34*
COCOCCn1cc(CN2CCS(=O)(=O)N(Cc3ccc(-c4ccc(Cl)c(Cl)c4)cc3)C(C(C)C)C2=O)nn1 (stereo not drawn) | 3 | 11 | · | · | · | 12 | ·
CCc1nc2ccc(C(=O)N(C)Cc3ccccc3)cn2c1N(C)Cc1ccc(OC)cc1 | 0 | -1 | · | · | · | 6 | ·
